Data published in PubChem BioAssay AID1726 (National Center for Advancing Translational Sciences (NCATS), 2009).
Records with an inconclusive call do not appear. Active and inactive are the calls of the source. Calls follow the shape of the dose curve; as a rule, active = well fitted curve in the direction sought with a large enough effect; inconclusive = small, poorly fitted or top-dose-only effect, or effect the other way, or another doubt; inactive = no such curve, though single readings can be large or run the other way.

Molecular target: Epidermal growth factor receptor (Homo sapiens) (UniProt P00533)
Experiment: Assay for Inhibitors of the ERK Signaling Pathway using a Homogeneous Screening Assay: EGFR T790M/L858R Kinase Inhibition
Description: qHTS Assay for Inhibitors of the ERK Signaling Pathway using a Homogeneous Screening Assay
NIH Chemical Genomics Center [NCGC]
NIH Molecular Libraries Screening Centers Network [MLSCN]
Assay Submitter (PI): Dr. Wei Zheng, NCGC/NIH
The Ras/extracellular-signal-regulated kinase (ERK) mitogen activated protein (MAP) kinase signaling pathway (ERK1/2 cascade) plays is a key role in transmitting signals from the cell surface to the nucleus (Nishida and Gotoh 1993; Chang and Karin, 2001). The cascade is initiated by the small G-protein Ras, which recruits Raf […], where activation occurs. Alternatively, this pathway can be activated by elevating intracellular cAMP.
Activation of the ERK pathway is essential in increased cell division and cell survival. Sustained and constitutive activation of the ERK pathway, however, has been linked to uncontrolled cell proliferation, increased cell survival, and tumor progression. Thus, the ERK has been as an attractive target for cancer chemotherapy in the past few years (Sebolt-Leopold and Herrera, 2004). […]
The HTRF kinase assay (components supplied as kit by Cisbio) was chosen for the EGFR and EGFR mutant enzyme assays that applied the time resolved fluorescence resonance energy transfer (TR-FRET) principle. […]

Epidermal growth factor receptor (Homo sapiens), sequence (P00533 whole entry T790M/L858R, looked up): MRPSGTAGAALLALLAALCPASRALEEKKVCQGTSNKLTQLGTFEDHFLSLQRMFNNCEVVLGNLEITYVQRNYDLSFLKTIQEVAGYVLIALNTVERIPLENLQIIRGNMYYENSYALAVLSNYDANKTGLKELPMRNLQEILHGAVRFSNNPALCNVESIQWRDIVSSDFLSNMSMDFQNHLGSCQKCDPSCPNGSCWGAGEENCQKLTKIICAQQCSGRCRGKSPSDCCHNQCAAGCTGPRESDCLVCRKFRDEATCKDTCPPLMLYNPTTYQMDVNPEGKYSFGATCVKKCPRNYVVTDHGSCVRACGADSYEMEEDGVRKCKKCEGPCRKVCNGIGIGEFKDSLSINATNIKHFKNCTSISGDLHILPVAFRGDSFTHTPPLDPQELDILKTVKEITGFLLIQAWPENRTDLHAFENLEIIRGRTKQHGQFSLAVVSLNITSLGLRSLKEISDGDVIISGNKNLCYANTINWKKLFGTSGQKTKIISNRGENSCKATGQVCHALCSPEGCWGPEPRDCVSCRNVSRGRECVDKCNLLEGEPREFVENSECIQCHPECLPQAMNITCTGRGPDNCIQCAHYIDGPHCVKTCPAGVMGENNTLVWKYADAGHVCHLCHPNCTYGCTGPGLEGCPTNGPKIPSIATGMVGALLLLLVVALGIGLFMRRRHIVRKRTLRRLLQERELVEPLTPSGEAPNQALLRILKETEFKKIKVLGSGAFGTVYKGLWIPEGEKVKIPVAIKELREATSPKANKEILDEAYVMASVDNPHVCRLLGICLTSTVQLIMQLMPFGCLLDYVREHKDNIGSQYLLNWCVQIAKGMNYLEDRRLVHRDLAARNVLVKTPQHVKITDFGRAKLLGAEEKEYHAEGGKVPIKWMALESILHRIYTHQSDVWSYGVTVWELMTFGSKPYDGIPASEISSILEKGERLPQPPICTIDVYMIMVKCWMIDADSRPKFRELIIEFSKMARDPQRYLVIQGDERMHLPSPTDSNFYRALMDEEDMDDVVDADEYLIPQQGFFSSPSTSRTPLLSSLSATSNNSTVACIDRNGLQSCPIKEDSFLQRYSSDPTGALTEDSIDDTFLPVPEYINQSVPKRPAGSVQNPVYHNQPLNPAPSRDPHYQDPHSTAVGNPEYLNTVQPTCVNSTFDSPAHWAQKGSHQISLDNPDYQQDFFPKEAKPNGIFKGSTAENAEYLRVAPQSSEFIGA

Cc1nc2c(=O)n(C)c(=O)nc-2n(C)n1
outcome: inactive

CN1CCN(c2cccc3c2C(=O)c2ccccc2C3=O)CC1
outcome: inactive
